Test results reported in PubChem BioAssay (NCI).
This is part of a sample that, as a whole, favours compounds with a hit. Of some 83,000 tested, about 20% had one in any assay.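 Step 1: grow cells in 96-well plates. Step 2: add test compound at a single concentration. Step 3: incubate 48 h. Step 4: record percent growth.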 Calls of active or inactive are those of the source. How the source made its calls: active means growth percent below 10; inactive means the rest.

tested on: CAKI-1 renal; assay: NCI-60 one-dose screen, 48 h (100 = growth as untreated, 0 = no growth, -100 = all killed); conditions: 10 µM unless noted

Row | Compound | growth
1 | O=Cc1ccc([N+](=O)[O-])s1 | 100% (inactive)
2 | CC(C)(C)n1cc(-c2ccnc(NCCCNS(=O)(=O)c3ccc(F)cc3)c2)c(-c2cccc(F)c2)n1 | 53.6% (inactive)
3 | O=C1C(Cl)=C(Nc2ccc(O)cc2)C(=O)N1Cc1ccc(Cl)cc1 | 74% (inactive)
4 | COc1cc(CNC(=O)CCCC/C=C/C(C)C)ccc1OCc1nnc(Nc2ccc([N+](=O)[O-])cc2)o1 | 33.6% (inactive)
5 | O=C(N/N=C/c1ccc(F)cc1)c1ccc(C(F)(F)F)nc1Nc1cccc(C(F)(F)F)c1 | -7.66% (active)
6 | C=C(C)[C@@H]1CC[C@]2(C(=O)NCCNCCN)CC[C@]3(C)[C@H](CC[C@@H]4[C@@]5(C)C/C(=C/c6ccncc6)C(=O)C(C)(C)[C@@H]5CC[C@]43C)[C@@H]12 | 85.6% (inactive)
7 | O=C(COc1ccc(-c2nc3ccccc3[nH]2)cc1)N=Nc1c(O)[nH]c2ccc(Cl)cc12 | 93.9% (inactive)
8 | C/C(=N/O)c1ccc(F)cc1 | 61% (inactive)
9 | COc1ccc(C2=Nc3c/c(=C\c4c(O)[nH]c5ccc(Cl)cc45)ccc3=N2)cc1 | 51.3% (inactive)
10 | CCOC(=O)c1cnc2ccccc2c1Cl | 94.8% (inactive)
11 | CCCc1cc(NC)nc(S(=O)(=O)CC)n1 | 98.1% (inactive)
12 | COc1ccc(/C=C2\C(=O)N=C3N2NC(c2cc(Br)ccc2O)C=C(C)N3c2ccccc2)cc1 (stereo unspecified) | 96.5% (inactive)
13 | O=S(=O)(NCCNc1nccc(-c2c(-c3cccc(F)c3)nc3occn23)n1)c1ccc(Br)cc1 | 70.5% (inactive)
14 | CCn1cc(C(=O)N/N=C/c2cccs2)c(=O)c2cc(F)c(N3CCNC(C)C3)c(F)c21 (stereo unspecified) | 46.5% (inactive)
15 | Cn1c(=O)c2[nH]c(N/N=C/c3ccccc3Br)nc2n(C)c1=O | 93.4% (inactive)
16 | CCCCCCNC(=O)Oc1ccc(/C(=C(/C)Cc2ccc(OC)cc2)c2ccc(OCCCN(C)C)cc2)cc1 | 44.5% (inactive)
17 | O=C(OCc1ccc2cccc(O)c2n1)N1CCN(C(=O)c2cc3cc(F)ccc3[nH]2)CC1 | -97.8% (active)
18 | CC(=O)[C@@H]1CCC=C2CC[C@]3(C)[C@@H](CC[C@@H]4[C@@]5(C)CCCNC(C)(C)[C@@H]5CC[C@]43C)[C@H]21 | -92.5% (active)

Row | Compound | growth
19 | O=c1oc2ccc([N+](=O)[O-])cc2cc1Br | 94.5% (inactive)
20 | S=C(Nc1ccc(-c2nc(N3CCOCC3)c3cccn3n2)cc1)Nc1cccnc1 | 60.6% (inactive)
21 | O=C1/C(=C/c2ccc(-c3ccc(Br)cc3)o2)SC(=S)N1CCc1ccc(O)cc1 | 39.1% (inactive)
22 | CCOC(=O)CSc1ncnc2c1c(-c1ccccc1)c(-c1ccccc1)n2-c1ccc(C)cc1 | 75.6% (inactive)
23 | CCNc1cc(-c2cccc(OC(F)(F)F)c2)nc2ccc(N3CCCC3)cc12 | 30.6% (inactive)
24 | CCCCNC(=O)Oc1ccc(/C(=C(/CC)Cc2ccccc2)c2ccc(OCCN3CCCCCC3)cc2)cc1 | 72.1% (inactive)
25 | COc1ccc(-c2nc3c(c(-c4ccccc4)nn3-c3ccccc3)c(-c3ccc(N4CCOCC4)cc3)c2C#N)cc1 | 93.7% (inactive)
26 | COc1cc(-c2csc(NC(=O)c3cc(-n4cnc(C)c4)cc(C(F)(F)F)c3)n2)cc(OC)c1OC | 62.8% (inactive)
27 | COc1cc(CNS(=O)(=O)c2ccc(C)cc2)ccc1OCc1cn(-c2ccc(Br)cc2)nn1 | 91.6% (inactive)
28 | Nc1ncnc2c1N=C(c1ccc3c(c1)OCO3)CC(c1ccc([N+](=O)[O-])cc1)N2 (stereo unspecified) | 99.2% (inactive)
29 | COc1ccc(-c2nc3c(c(-c4ccccc4)nn3-c3ccccc3)c(-c3ccc(N4CCN(C)CC4)cc3)c2C#N)cc1 | 90% (inactive)
30 | CCOC(=O)C(=Cc1cccc(Cl)c1)C(=O)OCC | 61.5% (inactive)
31 | O=C1NC(=O)c2c1c1c3ccccc3ccc1c1[nH]c3ccc(Br)cc3c21 | 15.8% (inactive)
32 | CC1(c2ccccc2O)NN=C(/N=C/c2cccc([N+](=O)[O-])c2)N1C(Cc1c[nH]c2ccccc12)C(=O)O (stereo unspecified) | 93.7% (inactive)
33 | CCOP(=O)(OCC)c1nc(-c2ccccc2)oc1NCc1cccnc1 | 97.3% (inactive)
34 | CCOC(=O)c1cn2ncnc(Oc3ccc(NC(=O)NC4CCCCC4)c(Cl)c3)c2c1C | 85% (inactive)
35 | COC(=O)c1cc(-c2ccccc2)[nH]c1N/N=C/c1c(Cl)cccc1Cl | 5.94% (active)
36 | COc1ccc(-c2nnc(-c3ccc4c(c3)nc(-c3ccncc3)n4C3CCCCC3)o2)cc1 | 89.7% (inactive)
